A word on the inhibition: it is the change of the read-out against control, counted positive when it falls.

Our source for the inhibition values is PubChem BioAssay AID1259343 (VanderVen Lab, College of Veterinary Medicine, Cornell …, 2017).

About 2,900 (47%) of roughly 6,200 compounds were called active. The set was probably picked from earlier hits. The list shows a part of the results. Values without a mark were called inactive. Rule as the data show it: active = inhibition above about 50%; inactive = the rest.

A short description of the assay: Mycobacterium tuberculosis growth inhibition, primary screen (AID 1259343). The conditions noted are these: inhibition: at 10 µM, active compounds read high; outcome: 10 uM.
Consider `CC1=C(C(=O)OCCOc2ccccc2)C(c2ccccc2[N+](=O)[O-])NC(=O)N1C` (stereo not drawn), for which the inhibition is -7.53%.
In the case of `CCc1cc(=O)[nH]c(-n2nc(C)cc2NC(=O)Cc2ccc(OC)cc2)n1`, the inhibition is 101% (active).
As to `CN(Cc1cc(-c2ccccc2)no1)Cc1cccc2nonc12`, the inhibition is 27.9%.
For `CC(NC(=O)c1ccc(C(F)(F)F)cc1)c1ccco1` (stereo not drawn), the inhibition was 62.5% (active).
In the case of `Cc1cccc(C2CC(C(=O)N(C)Cc3ccco3)CN(Cc3cccc(F)c3)C2)c1` (stereo not drawn), the inhibition was 54.6% (active).
On to `COc1cccc(Nc2nc(C(N)Cc3ccc(C(F)(F)F)cc3)cs2)n1` (stereo not drawn), for which the inhibition was 75.8% (active).
For `O=C(Nc1ccc(-c2cscn2)cc1)C1CCCN(C(=O)c2cccs2)C1` (stereo not drawn), the inhibition is 58.2% (active).
On to `Fc1ccc(-c2nnn(Cc3ccccc3Br)n2)cc1`, for which the inhibition was -14%.
Turning to `Cc1ccc(/C=N\Nc2nc(-c3ccc4c(c3)OCCO4)cs2)cc1`, the inhibition is -51.4%.
Regarding `Nc1cc(S(=O)(=O)N2CCCCC2)ccc1Oc1ccc(Cl)cc1`, the inhibition is 16.6%.
For `CC(NC(=O)c1scnc1Cl)c1ccccc1` (stereo not drawn), the inhibition is 8.26%.
For `COc1ccc(NC(=O)c2sc(=O)n(Cc3ccc(C)cc3)c2C)cc1`, the inhibition is 79.5% (active).
To `Cc1cccc(C)c1OC1CN(C(=O)C(=O)c2ccco2)C1` belongs 45.6%; to `CC(=NNC(=S)NC1CCCCC1)c1ccc(C)o1`, -13.8%; to `CCCNc1ncnc2c1c(-c1ccccc1)cn2-c1ccccc1`, 95.8% (active).
As for `CCOC(=O)c1c(C)c(C(=O)NC2CC(C)CC(C)(C)C2)c(C)n1CC` (stereo not drawn), the inhibition was 93.8% (active).
`CC(NC(=O)c1cc(C2CC2)on1)c1cc(Cl)ccc1Cl` (stereo not drawn): the inhibition was 56.5% (active).
To `CC(C)(C)c1ncc(CNc2ccc(OCC(F)(F)F)nc2)s1` belongs 76.1% (active); to `NC(COCc1ccccc1)c1csc(Nc2ccc(C(F)(F)F)cn2)n1` (stereo not drawn), 66.5% (active).
With `Nc1cccc(-c2cc(Nc3ccc(Oc4ccccc4)cc3)ncn2)c1`, the inhibition is 9.35%.
As to `CN(C)c1ccc(C=NC2=NN(c3ccccc3)CC2)cc1`, the inhibition was 90.3% (active).
As for `Cc1cccn2c(=O)nc(SC/C=C/c3ccccc3)nc12`, the inhibition was 7.88%.
As to `Cc1ccccc1-c1ncc(CN2CCCC2c2nonc2C)s1` (stereo not drawn), the inhibition is 27.5%.
Regarding `CCCc1ccc(C(O)c2ncc(-c3ccccc3C)[nH]2)cc1` (stereo not drawn), the inhibition is 78% (active).
With `CCCCC(CC)CN1CNC(=S)NC1` (stereo not drawn), the inhibition was 48.2%.
Consider `Cc1ccc(C(=O)N=c2sccn2Cc2ccc(C(=O)NC(C)c3ccccc3)cc2)cc1` (stereo not drawn), for which the inhibition was -8.44%.
For `CCC(CC)NC(=O)c1ccc(N2CCCCC2)c([N+](=O)[O-])c1`, the inhibition was 96.8% (active).
`CN(Cc1ccc(Cl)s1)S(=O)(=O)c1ccc(Cl)cc1`: the inhibition is 73.6% (active).
To `Cc1ccc(Cn2ncc3c(N4CCN(CCOc5ccc(C)cc5)CC4)ncnc32)cc1` belongs 24.2%; to `OCC1(Cc2ccccc2)CCN(Cc2cc3ccccc3s2)CC1`, 30.1%; to `Cc1cc(C(=O)Nc2ccc3c(c2)OC2(CCCC2)O3)c(C)o1`, 56% (active).
Consider `O=C(NCc1ccccc1)c1ccc(C(F)(F)F)cc1`, for which the inhibition is 20.5%.
The value for `CCc1c(C)nc(-n2nc(C)cc2NC(=O)c2ccc(C(F)(F)F)cc2)[nH]c1=O` was 101% (active); that for `CC(Cc1cccnc1)NCc1nc(Cc2ccccc2F)no1` (stereo not drawn) was 33.9%; that for `CCN(CCNC(=O)NCC1CCCC1)C(=O)OC(C)(C)C` was 47.4%.
Turning to `OC1(c2cccs2)C[N+]2=C(SCC2)N1c1ccccc1` (stereo not drawn), the inhibition was -3.48%.
The value for `O=C(Nc1ncc(Cc2ccccc2Cl)s1)c1cnccn1` was 92.8% (active); that for `Cc1cc2oc(NC(=O)c3ccc(=O)n(C)c3)nc2c(C)c1Cl` was -2.23%; that for `COc1ccc(-c2nc(Nc3ccc(Cl)nc3)sc2C)cc1` was 25.9%.
To `FC(F)(F)c1ccc(N2CCN(C(=S)NC3CC3)CC2)nc1` belongs -12.1%.
For `COCCCNc1ncnc2c1c(-c1ccccc1)cn2-c1ccc(F)cc1`, the inhibition is 98.3% (active).
As for `O=c1ccc2ccc(OS(=O)(=O)c3cccs3)cc2o1`, the inhibition was 90.5% (active).
In the case of `CC(C)(C)c1ccc(OCCCC(=O)NCc2cn[nH]c2)cc1`, the inhibition was 88% (active).
Regarding `O=c1nc(/C=C/c2ccc(Br)cc2)cc(C(F)(F)F)[nH]1`, the inhibition is 100% (active).
Turning to `Cc1cccc(OCc2ccc(C(N)=O)cc2)c1C`, the inhibition is 64.1% (active).
As to `Cc1cc(=O)[nH]c(-n2nc(C)cc2NC(=O)c2ccco2)n1`, the inhibition is 101% (active).
As to `c1cn(-c2ccc(Oc3ccc4c(C5CC5)noc4n3)cc2)cn1`, the inhibition was 33.5%.
As to `Cc1ccc(NC(=O)N(C)Cc2cccc(F)c2)c(Cl)c1`, the inhibition was 9.23%.
The value for `O=C(Oc1ccc2ccccc2c1)c1cccs1` was 86.7% (active); that for `O=C(c1ccc(-c2ccccc2)cc1)C1CCCN(C(=O)CSc2ncccn2)C1` (stereo not drawn) was 9.54%.
Regarding `OC(c1ccccc1)c1nc(/C=C/c2ccccc2)cs1` (stereo not drawn), the inhibition is 47.4%.
For `Cn1ccsc1=NC(=O)c1csc(-c2ccc(Cl)cc2)n1`, the inhibition is 15.8%.
The value for `CCOC(=O)c1cc(-c2ccccc2)sc1NC(=O)CC(=O)OC` was 81% (active).
As to `O=C(Nc1ccc(F)cc1F)N1CCC(Cc2ccc(-n3cccc3)cc2)CC1`, the inhibition is 51% (active).
With `Cc1oc(C)c(C(=O)NC(C)Cc2ccc(Cl)cc2)c1C` (stereo not drawn), the inhibition is 42.4%.
Consider `Nc1nc(-c2ccc(I)cc2)cs1`, for which the inhibition result was “inactive”.
On to `Cc1cc(NC(=O)c2ccccc2)n(-c2nc3c(c(=O)[nH]2)CCC3)n1`, for which the inhibition is -26.4%.
On to `Clc1ccc(Cn2ccnc2CNc2ccccc2)c(Cl)c1`, for which the inhibition was 28.2%.
For `Cc1cc(-c2n[nH]c(=S)o2)c(C)n1-c1ccccc1`, the inhibition is 70.3% (active).
For the compound `Nc1ncc(Br)cc1S(=O)(=O)N1CCCCC1`, the inhibition was 77.9% (active).
To `NC(=S)N=C1CCN(c2ccccc2)N1` belongs 93.8% (active).
With `CCNCC#CCOc1ccc(C)c(C)c1`, the inhibition is -6.66%.
Regarding `COC(=O)c1ccc(N2CCN(Cc3nc(Cc4cccc(F)c4)no3)CC2)cc1`, the inhibition was 59.4% (active).
To `Cc1ccc(NS(=O)(=O)c2cc(Cl)cc(Cl)c2)cc1` belongs 88.4% (active); to `Fc1cccc(-c2nnn(CCc3ccccn3)n2)c1`, 65.1% (active).
On to `O=C(CCl)N1N=C(c2cccs2)CC1c1ccco1` (stereo not drawn), for which the inhibition was 101% (active).
Turning to `CN(Cc1ccc2nonc2c1)Cc1nc(-c2ccc3c(c2)OCO3)no1`, the inhibition was 13.7%.
`COc1cccc2c1OCCCN(Cc1nc(-c3ccc(C(F)(F)F)cc3)oc1C)C2`: the inhibition was 23.4%.
On to `FC(F)Oc1ccc(-c2csc(=Nc3cccnc3)n2C2CC2)cc1`, for which the inhibition is 80.6% (active).
Consider `CCCCCCCCN1C(=O)CC(=O)NC1=S`, for which the inhibition was 27.6%.
Take `O=C(Cc1cc(-c2cc3ccccc3o2)on1)NCCCN1CCOCC1`: the inhibition was 20.8%.
In the case of `Nc1ccc(-n2cccc2C(=O)O)cc1`, the inhibition is 93.6% (active).
With `O=c1c2c3c(sc2ncn1Cc1cccc2ccccc12)CCCC3`, the inhibition is 21.4%.
